Data as given in ChEMBL document CHEMBL3433997, “St. Jude Leishmania screening dataset” (2016).

Key:
Format in all cases: functional
[1] = molecular target: Solute carrier family 2, facilitated glucose transporter member 1 (Homo sapiens) (UniProt P11166); test: ST_JUDE_LEISH: Cytotoxicity at 2uM final concentration against transgenic Leishmania Mexicana promastigotes LmGLUT1 that are glucose transport deficient and complemented with the human glucose transporter GLUT1. Activity is measured by DNA content using SYBR green in vitro
Sequence of Solute carrier family 2, facilitated glucose transporter member 1 (Homo sapiens) (P11166 whole entry): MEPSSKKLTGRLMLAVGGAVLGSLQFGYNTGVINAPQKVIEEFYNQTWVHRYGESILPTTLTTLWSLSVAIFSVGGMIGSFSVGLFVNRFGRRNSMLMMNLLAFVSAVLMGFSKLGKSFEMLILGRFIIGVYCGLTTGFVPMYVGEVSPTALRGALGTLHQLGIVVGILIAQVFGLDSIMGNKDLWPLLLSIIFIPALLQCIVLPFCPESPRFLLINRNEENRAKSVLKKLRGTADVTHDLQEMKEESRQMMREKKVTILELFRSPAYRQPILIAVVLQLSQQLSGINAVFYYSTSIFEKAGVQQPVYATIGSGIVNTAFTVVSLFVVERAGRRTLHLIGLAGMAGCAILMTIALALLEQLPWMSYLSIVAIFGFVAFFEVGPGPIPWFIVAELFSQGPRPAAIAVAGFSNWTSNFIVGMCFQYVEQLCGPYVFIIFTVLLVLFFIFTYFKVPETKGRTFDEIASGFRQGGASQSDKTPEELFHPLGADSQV

[2] = molecular target: Hexose transporter 1 (Plasmodium falciparum) (UniProt O97467); test: ST_JUDE_LEISH: Cytotoxicity at 2uM final concentration against transgenic Leishmania Mexicana promastigotes LmPfHT that are glucose transport deficient and complemented with the Plasmodium falciparum hexose transporter. Activity is measured by DNA content using SYBR green in vitro
[3] = molecular target: Glucose transporter (Leishmania mexicana) (UniProt O61059); test: ST_JUDE_LEISH: Cytotoxicity at 2uM final concentration against transgenic Leishmania Mexicana promastigotes LmGT2 that are glucose transport deficient and complemented with the L. Mexicana glucose transporter 2. Activity is measured by DNA content using SYBR green in vitro

Row | SMILES | inhibition [1] [%] | inhibition [2] [%] | inhibition [3] [%]
1 | CC(C)c1ccc(CN2CCC(NC(=O)c3ccc(-c4ccccc4F)s3)CC2)cc1 | 0.51 | 0.39 | -1.39
2 | O=C(NCC1CCN(CC2CCCCC2)C1)c1cc(-c2cccc(Cl)c2)cs1 (stereo not given) | 2.86 | 1.57 | 1.14
3 | Cc1c(C)n(C2CCCCC2)c2ncnc(OC3CCN(CC(=O)N4CCCC4)CC3)c12 | 1.06 | 3.02 | 1.38
4 | Cc1cc(C(F)(F)F)n2nc(C3CCN(Cc4cc(C)c(O)c(C)c4)C3)cc2n1 (stereo not given) | 4.53 | 3.54 | -0.59
5 | O=C(CN1CCN(S(=O)(=O)C=Cc2ccccc2)CC1)Nc1cc(C(F)(F)F)ccc1Cl | 9.54 | 7.6 | 8.72
6 | CN(C)c1ccc(-c2csc(C(=O)NC3CCN(CCC(C)(C)C)C3)c2)cc1 (stereo not given) | 3.05 | 4.39 | 2.37
7 | Cc1ccc(S(=O)(=O)NC2=NC(=N)N(OCc3ccc(Cl)c(Cl)c3)C(C)(C)N2)cc1 | 12.6 | 13.6 | 13.9
8 | O=C(NC1CCN(Cc2ccc3c(c2)OCCO3)CC1)c1ccc(-c2cccc(C(F)(F)F)c2)s1 | 3.14 | 1.52 | 2.57
9 | COc1cccc(CNC(=O)NC2CCN(c3ccnc(Nc4cc(OC)c(OC)c(OC)c4)n3)C2)c1 (stereo not given) | 2.39 | 1.6 | 2.88
10 | COC(=O)c1ccccc1N1CCN(CCCCNC(=O)c2ccc(NC(=O)c3cc(Cl)cc(Cl)c3)cc2)CC1 | 3.86 | 5.53 | 3.09
11 | c1ccc(-c2nnc(-c3ccccn3)nc2NC2CCCCC2)cc1 | 80 | 79.8 | 71.2
12 | Cn1nc(-c2ccc(NC(=O)Nc3cc(C(F)(F)F)cc(C(F)(F)F)c3)c(F)c2)c2cnc(NCCN3CCOCC3)nc21 | 2.68 | 2.48 | 3.49
13 | Cc1noc(C)c1CN1Cc2ccccc2OC2(CCN(Cc3c[nH]c4cnccc34)CC2)C1 | -0.38 | -0.56 | 2.32
14 | CCN1CCN(Cc2ccc(NC(=O)c3cc4ccc5cccnc5c4[nH]3)cc2)CC1 | 17.2 | 15.9 | 11.4
15 | COc1ccc(COc2c(OC)cc(Cc3cnc(N)nc3N)cc2OC)cc1 | 5.65 | 5.76 | 6.57
16 | CCCc1cn2c3c(cc(C(=O)N[C@@H](Cc4ccccc4)[C@H](O)CNC4CCOCC4)cc13)N(CC)S(=O)(=O)CC2 | 1.86 | 2.35 | 1.03
17 | CCOC(=O)CCCCCNC[C@H](O)c1ccccc1 | -1.32 | -0.8 | -2.14
18 | CC(C)(CNCc1ccc(C(F)(F)F)cc1)c1nc(-c2ccc(Cl)c(O)c2)c(-c2ccncc2)[nH]1 | 0.52 | -0.09 | 0.02
19 | C(=NN=c1cc(-c2ccccc2)[nH]c2ccccc12)c1cccnc1 | 15.1 | 11.7 | 6.62
20 | c1cc(CNCC2CCN(CC3CCCCC3)CC2)cc(-n2ccnc2)c1 | -1.01 | -0.61 | 0.1
21 | CCNc1cc(C)nc(Nc2ccc(NC(=O)c3ccco3)cc2)n1 | 4.54 | 3.53 | -0.01
22 | c1cncc(CCNCc2cccc(-c3ccc(-c4nc5ccccc5[nH]4)s3)c2)c1 | 7.99 | 7.19 | 4.65
23 | CCCCOc1c(CCC)cc(Cc2cnc(N)nc2N)cc1CCC | 7.57 | 3.82 | -0.35
24 | COc1ccc2ncc(Cl)c([C@@H](O)CN3CCC(NCc4cc5c(cn4)OCCO5)CC3)c2c1 | 9.54 | 10.5 | 1.19
25 | c1ccc(CN2CCC(NCc3ccccc3-c3ccc(CNCc4ccc5c(c4)OCO5)cc3)CC2)cc1 | 11.8 | 10.4 | 9.54

Row | SMILES | inhibition [1] [%] | inhibition [2] [%] | inhibition [3] [%]
26 | Nc1nc(N)c2cc(NC(=O)c3ccc(Cl)c(Cl)c3)ccc2n1 | 5.31 | 2.01 | 4.8
27 | COc1cccc2[nH]c(NCCCNCc3cc(Br)cc(Br)c3)nc12 | 3.51 | 1.26 | 2.63
28 | CN1CCN(c2nsc3ccc(-c4ccc(OCCN5CCCC5)cc4)cc23)CC1 | 13.2 | 11.4 | 9.39
29 | CCc1nc(N)nc(N)c1-c1ccc(F)cc1 | 6.27 | 4.73 | 5.14
30 | O=C(NCCc1ccc(Cl)c(Cl)c1)[C@@H]1CCCN1C(=O)c1ccc(O)c(-c2cccc(C(F)(F)F)c2)c1 | 1.34 | -0.04 | -2.44
31 | O=C(Nc1ccc(-c2cccc(-c3nc4cc(F)ccc4[nH]3)c2)cc1)c1ccncc1 | 13.9 | 14.2 | 12.9
32 | CCCc1cc(C(=O)N[C@@H](Cc2ccccc2)[C@H](O)CNC(C)(C)c2cccc(OC)c2)c(F)c(N2CCCC2=O)c1 | 9.67 | 7.94 | 9.99
33 | Cc1ccc(CN2CCCN(Cc3cccc(NC(=O)c4cc5ccccc5s4)c3)CC2)cc1C | 0.56 | 0.71 | -0.17
34 | O=C(Nc1ccc(S(=O)(=O)N2CCCC2)cc1)c1cc(-c2cccnc2)nc2ccc(Cl)cc12 | 7.34 | 2.97 | 3.06
35 | Cc1c(Cc2ccccc2Br)cnc2nc(N)nc(N)c12 | 9.6 | 30.2 | 14.2
36 | Cc1cccc2nc(-c3ccc(-c4ccc(NC(=O)Nc5cccc(C#N)c5)cc4)cc3)[nH]c12 | 9.74 | 6.91 | 7.39
37 | CCc1c(CCNCCCCCCNCCc2ccccc2)ccc(OC)c1OC | 4.61 | 5.04 | 2.63
38 | N#Cc1ccc(CN2CCC(Oc3ccc(NC(=O)c4cccs4)cc3Cl)C2)cc1 (stereo not given) | -0.24 | 3.89 | -0.2
39 | CC(Cc1ccc(C(=O)N2CCN(C(=O)c3ccc(CC(C)NCCc4cccc(Cl)c4)cc3)CC2)cc1)NCCc1cccc(Cl)c1 (stereo not given) | 6.51 | 3.6 | 5.54
40 | Nc1ncc(-c2ccsc2)c2ccc(-c3cnc[nH]3)cc12 | 1.46 | 0.14 | -0.37
41 | Cc1cc(C=C2SC(=Nc3ccccc3)N(C3CCCC3)C2=O)c(C)n1-c1ccc(Cl)cc1 | 0.96 | 0.85 | 1.29
42 | COc1ccc(CN2CCC(CNCCc3ccccc3Cl)CC2)cc1 | 19.2 | 11.1 | 12.5
43 | CC(CN(C)C)C(=O)Nc1ccc(-c2ccc(-c3nc4ccccc4[nH]3)s2)cc1 (stereo not given) | 2.59 | 3.52 | 6.24
44 | Brc1cc(Br)c2c(c1)C(NCCCNc1nc3ncccc3[nH]1)CCN2 (stereo not given) | 68 | 78.5 | 73.5
45 | O=C(CC1CCCCC1)NCC(NCCCNc1cc(=O)c2ccccc2[nH]1)c1cc(Br)cc(Br)c1 (stereo not given) | 3.89 | -1.16 | 2.63
46 | Cc1cc(Cl)ccc1N(Cc1ccccc1)c1ccnc(Cl)n1 | 1.11 | 1.68 | 0.11
47 | CCc1ccc(NC(=O)c2cccc(CN3CCCN(Cc4cccc(O)c4)CC3)c2)cc1 | 3.9 | 3.08 | 2.2
48 | COc1ccc(-c2cnc3[nH]cc(-c4ccc(CCC(=O)O)cc4)c3c2)cn1 | 5.06 | 4.52 | 6.38
49 | Cc1cccc2nc(-c3ccc(-c4cccc(NC(=O)NCc5cccc(F)c5)c4)s3)[nH]c12 | -1.66 | -0.47 | -1.14
50 | CN1CCN(c2cc(NC(=O)c3ccc(-c4ccc(C#N)cc4)cc3)ccc2Cl)CC1 | 0.4 | -0.14 | 0.17

Row | SMILES | inhibition [1] [%] | inhibition [2] [%] | inhibition [3] [%]
51 | Fc1ccc2[nH]c(-c3ccc(-c4ccc(CN5CCN(c6cnccn6)CC5)cc4)s3)nc2c1 | 2.41 | 1.2 | 0.86
52 | O=S(=O)(Nc1ccc(CCN2CCCCC2CCN2CCCC2)cc1)c1ccc(-c2ccccc2)cc1 (stereo not given) | 9.09 | 14.3 | 3.63
53 | OC(CNCc1ccccc1Oc1ccccc1)c1cc(Br)cs1 (stereo not given) | 4.37 | 3.03 | 3.26
54 | Cc1[nH]c(C)c(-c2ccc(-c3cccc(C(F)(F)F)c3)nc2)c(=O)c1Br | 9.61 | 8.1 | 6.29
55 | CC(=O)c1cccc(NC(=O)C2c3ccccc3C(=O)N(CC(C)C)C2c2cccs2)c1 (stereo not given) | -0.21 | 0.13 | 0.19
56 | O=C(Nc1ccc(Cl)c(Cl)c1)Nc1ccc(F)c([N+](=O)[O-])c1 | -2.06 | 0.4 | -2.36
57 | COc1cc2nc(NCc3ccc(S(N)(=O)=O)cc3)nc(Nc3ccc(Oc4ccccc4)cc3)c2cc1OC | 4.15 | 4.39 | 3.67
58 | CC1SC(=S)NC1C(=O)O (stereo not given) | -1.93 | 0.57 | 0.24
59 | CCn1c(Cc2ccccc2)nnc1Sc1ccc([N+](=O)[O-])c(C#N)c1 | 5.75 | 6.38 | 3.87
60 | CC(C)CCNC(=N)Nc1ccc(OCCCOc2ccc(NC(=N)NCCC(C)C)cc2)cc1 | 0.62 | -1.4 | -0.91
61 | Cc1ccc(C2=NNC3(S2)C(=O)Nc2ccc(C)cc23)cc1 (stereo not given) | -2.4 | 2.71 | 3.44
62 | Cc1ccc2nc(C)cc(NC(=O)Nc3ccc(N(C)C)cc3)c2c1 | 7.58 | 5.69 | 7.68
63 | N=C(N)c1ccc(NC(=O)c2cc(Sc3ccc(O)c(C(=O)Nc4ccc(C(=N)N)cc4)c3)ccc2O)cc1 | 9.7 | 10.9 | 4.34
64 | Cc1nc2c(c(C)nn2C(C)(C)C)c(C)c1CCC(=O)Nc1ccc(CN2CCCC2)cc1 | 9.93 | 6.16 | 5.29
65 | Cc1cccc(C)c1OC(=O)CSc1nnc(-c2ccccc2O)o1 | 1.32 | 2.43 | 1.28
66 | COc1cccc(OC)c1OCCCOc1c(C)nc(N)nc1N | 0.61 | 1.79 | 0.4
67 | C(=N\Nc1nccc2sc(-c3cccnc3)cc12)/c1ccncc1 | 5.3 | 5.29 | 1.98
68 | CC(C)(C)c1nn(-c2ccccc2)c2[nH]c(=O)c(CNCc3ccc4c(c3)OCO4)cc12 | 6.79 | 3.28 | 3.39
69 | COc1cc(C(=O)NC2CCc3ccccc32)cc(Cl)c1OC (stereo not given) | -4.04 | -0.96 | -0.41
70 | c1ccc(CCNc2ncnc3c2[nH]c2ccccc23)cc1 | 3.67 | 11.6 | 3.69
71 | COc1ccccc1C1CCN(C2CCC(NC(=O)/C=C/c3cc(C(F)(F)F)ccc3F)CC2)CC1 (stereo not given) | 2.98 | 2.36 | 3.14
72 | CCCC1N=C(N)N=C(N)N1c1cccc(C(F)(F)F)c1 (stereo not given) | 0.83 | 0.06 | 0.06
73 | O=c1cc(NCCCNCc2cc(Cl)cc(Cl)c2OCc2ccc(Cl)cc2)[nH]c2ccccc12 | 1.67 | 0.9 | 3.19
74 | COc1cc(NC(=O)c2cc3c(C)nn(-c4cccc(C(F)(F)F)c4)c3s2)cc(OC)c1OC | 0.22 | 1.29 | 2.46
75 | CC(=O)Oc1c(Br)c(C)nc(C)c1-c1ccc(Oc2ccc(OC(F)(F)F)cc2)cc1 | 1.58 | 0.11 | 0.37
